Compound activity as filed in PubChem BioAssay.
Cycloheximide cs – Cycloheximide Counterscreen for Small Molecule Inhibitors of Shiga Toxin; max response, %; cell reporter, cycloheximide protein synthesis inhibition counterscreen; 300,000 tested, 12% active; in the data active = max response mostly above about 13%, no sharp cut-off; inactive = mostly below about 14%; note: read at 38.3 µM for the half of the compounds with a filed dose; 0% is about no effect
NS1 inh – qHTS Assay for Inhibitors of Influenza NS1 Protein Function | 270,000 tested, 0.4% active | Potency, µM (top dose mostly 46.1 µM), for the others: at the top dose activity, positive = more growth; calls by dose curve; note: potency is the fitted concentration of half-maximal effect; actives are rising curves; nearly all actives have a fitted effect of over 50% in size
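In this qHTS, NS1 from influenza A is expressed in budding yeast, where it slows growth. Cells are switched from glucose to 2% galactose medium (pH 6.0, -URA), treated with compound, and growth recovery is read at OD600.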
Shiga toxin inh – A qHTS for Small Molecule Inhibitors of Shiga Toxin | Vero cells, Shiga toxin protein synthesis inhibition reporter | inhibition, % at 38.7 µM | 290,000 tested, 9.2% active | AID 2315, 2010; in the data active = inhibition mostly above about 28%, no sharp cut-off; inactive = mostly below about 43%; note: 0% is about no effect
Pf growth 96h – Primary qHTS for delayed death inhibitors of the malarial parasite plastid, 96 hour incubation | AID 504834, 2011 | P. falciparum luciferase reporter growth, 96 h | 320,000 tested, 6.9% active | Potency, µM (highest dose often 28.7 µM), for the others: top-dose activity change, negative = inhibition, most hits filed as inhibitors; note: potency is the fitted concentration of half-maximal effect; % is set by controls: 0 for no effect and ±100 for the full control effect
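Cell-based qHTS: luciferase-tagged P. falciparum in erythrocytes (2% hematocrit, 0.05% parasitemia final) incubated with compounds for 96 hours, 37 C, 5% CO2; luciferase detection reagent then added and luminescence measured.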
Sm TGR block – qHTS Assay for the Inhibitors of Schistosoma Mansoni Peroxiredoxins. purified TGR, DTNB reduction, TNB absorbance 405 nm. Potency, µM (highest dose often 114 µM), for the others: at the highest dose activity change, negative = inhibition, usual class: inhibitors. 360,000 tested, 3% active; note: potency is the fitted concentration of half-maximal effect; % is set by controls: 0 for no effect and ±100 for the full control effect; nearly all actives have a fitted effect of over 60% in size
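First, TGR (20 nM dispensed) and NADPH were mixed with compound. Second, a 15 min room-temperature incubation followed. Third, further NADPH and then DTNB were added to start the reaction. Finally, TNB absorbance was monitored kinetically.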
Pf growth 48h – Primary qHTS for delayed death inhibitors of the malarial parasite plastid, 48 hour incubation | P. falciparum luciferase growth in erythrocytes, 48 h | Potency, µM (top dose mostly 28.7 µM), without a hit: top-dose activity change, negative = inhibition, most hits filed as inhibitors | 310,000 tested, 5.9% active | AID 504832, 2011; note: potency is the fitted concentration of half-maximal effect; % is set by controls: 0 for no effect and ±100 for the full control effect
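Luciferase-expressing parasites in RBCs, 2% Hct / 0.1% parasitemia final; RPMI 1640 + 0.5% Albumax; 37 C, 5% CO2, one generation; luminescence read-out, lower signal = inhibition.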
An asterisk follows results filed as active; [ ] = remark or other dose. Shown are actives, neighbours in structure and some others; about 21% of the full set was active somewhere. Unless noted, calls come from the whole dose curve; as a rule, active = well fitted curve in the direction sought with a large enough effect; inconclusive = small, poorly fitted or top-dose-only effect, or another doubt; inactive = no such curve, though single readings can be large; an effect the other way counts as inactive or inconclusive.

What do the screens show for `CC(=O)Nc1cc(C(C)(C)C)c(O)c(C(C)(C)C)c1`?
Cycloheximide cs: -2; NS1 inh: 1%; Shiga toxin inh: -19; Pf growth 96h: -18%; Sm TGR block: inconclusive

Results for Cc1ccc(S(=O)(=O)NCc2nc(-c3cccc(C)c3)no2)cc1 ?
Sm TGR block: 0%

How did Cc1cc2nc(SCC(=O)Nc3ccccc3C(=O)O)[nH]c2cc1C do in these assays?
Cycloheximide cs: 15; Shiga toxin inh: 38*; Pf growth 96h: inconclusive; Sm TGR block: -6%; Pf growth 48h: 78%

What do the screens show for `CN(C(=O)CSc1nc(N)c2c3c(sc2n1)CSC(C)(C)C3)c1ccccc1`?
Cycloheximide cs: -4; NS1 inh: 16%; Shiga toxin inh: -9; Pf growth 96h: -12%; Sm TGR block: -10%; Pf growth 48h: inconclusive

How did COc1ccc(-c2cc(=O)oc3c(C)c(OCC(=O)NCC4CCC(C(=O)O)CC4)ccc23)cc1 (stereo not given) do in these assays?
Cycloheximide cs: -1; NS1 inh: 20%; Shiga toxin inh: -4; Pf growth 96h: 13µM*; Sm TGR block: -3%; Pf growth 48h: -34%

Results for O=c1c2ccccc2oc2ccc(NCCCn3ccnc3)cc12 ?
Cycloheximide cs: 33*; NS1 inh: 8%; Shiga toxin inh: 54*; Pf growth 96h: 223%; Sm TGR block: -25%; Pf growth 48h: 176%

How did CC(NCc1cccs1)c1ccccc1 (stereo not given) do in these assays?
Cycloheximide cs: -1; NS1 inh: -4%; Shiga toxin inh: 30; Pf growth 96h: 12µM*; Pf growth 48h: 36%

What do the screens show for `COc1cc(-c2cc3nc(C)c(C)c(=O)n3[nH]2)cc(OC)c1OC`?
Cycloheximide cs: 2; NS1 inh: 7%; Shiga toxin inh: -9; Pf growth 96h: 97%; Sm TGR block: 7%; Pf growth 48h: 10µM*

Results for Cc1ccc(S(=O)(=O)OC2CCN(C)CC2)cc1 ?
NS1 inh: -8%

Results for CC(C(=O)Nc1ccccc1F)N1CCN(C)CC1 (stereo not given) ?
Cycloheximide cs: -5; NS1 inh: 4%; Shiga toxin inh: 7; Pf growth 96h: 33%; Sm TGR block: -30%; Pf growth 48h: 20%

How did CC(=O)c1ccc(NC(=O)C2CCCN(c3ncnc4c3nc3n4CCCCC3)C2)cc1 (stereo not given) do in these assays?
Cycloheximide cs: 7; NS1 inh: -2%; Shiga toxin inh: -4; Pf growth 96h: 6.6µM*; Sm TGR block: 17%; Pf growth 48h: inconclusive

What do the screens show for `Cc1cc2oc(=O)cc(CN(C)Cc3cccc(F)c3)c2cc1Cl`?
Cycloheximide cs: -2; NS1 inh: -3%; Shiga toxin inh: 3; Pf growth 96h: 13%; Sm TGR block: 4%; Pf growth 48h: 0%

How did O=C(Nc1nc(-c2ccccc2)cs1)c1cccnc1 do in these assays?
Cycloheximide cs: 18; NS1 inh: 3%; Shiga toxin inh: 27; Sm TGR block: -1%; Pf growth 48h: -30%

How did O=C(Nc1c(S(=O)(=O)c2ccc(Cl)cc2)csc1Br)c1ccccc1Cl do in these assays?
Cycloheximide cs: 13; NS1 inh: 4%; Shiga toxin inh: 9; Pf growth 96h: inconclusive; Sm TGR block: -1%; Pf growth 48h: inconclusive

How did CCOc1ccc(C(=O)N2CCCC2)cc1 do in these assays?
Cycloheximide cs: 7; NS1 inh: -5%; Shiga toxin inh: 14; Pf growth 96h: inconclusive; Sm TGR block: -2%; Pf growth 48h: 16%

How did CC(C)N(CC(N)=O)c1ccc(S(=O)(=O)N2CCCC2)cn1 do in these assays?
Pf growth 96h: -23%; Sm TGR block: inconclusive; Pf growth 48h: inconclusive

What do the screens show for `Cc1ccc(/C=N/c2sc3c(c2C(N)=O)CCCC3)o1`?
Cycloheximide cs: 37*; Shiga toxin inh: 60*; Pf growth 96h: inconclusive; Sm TGR block: 22µM*; Pf growth 48h: 278%

Results for O=C(NCc1ccncc1)c1cc(C(=O)C2CC2)c[nH]1 ?
Cycloheximide cs: 0; Shiga toxin inh: -8; Pf growth 96h: 3%; Sm TGR block: inconclusive; Pf growth 48h: inactive

Results for c1ccc(CSc2ncnc3ccccc23)cc1 ?
Cycloheximide cs: 7; NS1 inh: -41%; Shiga toxin inh: 18; Pf growth 96h: 82%[5.75 µM]; Sm TGR block: 0%; Pf growth 48h: 32%[5.75 µM]

Results for CCc1ccc(C(=O)N2CCC(c3nc4ccccc4s3)CC2)cc1 ?
Cycloheximide cs: 1; NS1 inh: -37%; Shiga toxin inh: -2; Pf growth 96h: 3.3µM*; Sm TGR block: -16%; Pf growth 48h: 13%

Results for CCOc1ccc(CCNC(=O)C2CCN(S(=O)(=O)CC)CC2)cc1OCC ?
Cycloheximide cs: -1; NS1 inh: -8%; Shiga toxin inh: -11; Pf growth 96h: 2.6µM*; Sm TGR block: 5%; Pf growth 48h: 50%

How did CCOC(=O)Cc1csc(NC(=O)CSc2nnc(-c3ccncc3)o2)n1 do in these assays?
Cycloheximide cs: -3; NS1 inh: 6%; Shiga toxin inh: 3; Pf growth 96h: 16%; Pf growth 48h: 3%

What do the screens show for `COC(=O)c1ccc(C)c(NC(=O)c2nn(C)c(=O)c3ccccc23)c1`?
Cycloheximide cs: 0; NS1 inh: 7%; Shiga toxin inh: 30; Pf growth 96h: 13µM*; Sm TGR block: 10%; Pf growth 48h: inconclusive

How did CCOC(=O)N1CCC(NC(=O)c2ccc3c(c2)N(Cc2ccccc2)CCS3)CC1 do in these assays?
Cycloheximide cs: 3; NS1 inh: 10%; Shiga toxin inh: 9; Pf growth 96h: inconclusive; Sm TGR block: 1%

What do the screens show for `CCc1nn2c(=O)c(S(=O)(=O)Nc3ccc(OC)c(Cl)c3)c(C)nc2s1`?
Sm TGR block: -9%

Results for CCS(=O)(=O)c1ccc(O)c(NC(=O)COc2ccc(OC)cc2)c1 ?
Cycloheximide cs: -3; NS1 inh: 4%; Shiga toxin inh: -12; Pf growth 96h: inconclusive; Sm TGR block: 6%; Pf growth 48h: 24%

Results for CC(=NCc1cccc(Cl)c1)c1nc(-c2ccco2)oc1O ?
Cycloheximide cs: 23*; NS1 inh: 0%; Shiga toxin inh: 49*; Pf growth 96h: inconclusive; Sm TGR block: -11%; Pf growth 48h: inconclusive

What do the screens show for `CCC(CC)C(=O)Nc1ccc([N+](=O)[O-])cn1`?
Cycloheximide cs: -3; Shiga toxin inh: -10; Pf growth 96h: inconclusive; Sm TGR block: 1%; Pf growth 48h: -1%
